# In PubChem BioAssay:
# Target: Torsin-1A (Homo sapiens) (UniProt O14656)
# Experiment: torsin A mutant lysate binding on microarrays – cell lysate, small-molecule microarray, COS7 lysate, 635/667 nm fluorescence, primary screen (AID 1150);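 note: score pools 667 nm emission and signal to noise measuring lysate protein binding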
# Settings: COS7 hTOR1A mutant lysate, 635 nm fluorescence, higher = more signal
# Sequence of Torsin-1A (Homo sapiens) (O14656 whole entry, looked up): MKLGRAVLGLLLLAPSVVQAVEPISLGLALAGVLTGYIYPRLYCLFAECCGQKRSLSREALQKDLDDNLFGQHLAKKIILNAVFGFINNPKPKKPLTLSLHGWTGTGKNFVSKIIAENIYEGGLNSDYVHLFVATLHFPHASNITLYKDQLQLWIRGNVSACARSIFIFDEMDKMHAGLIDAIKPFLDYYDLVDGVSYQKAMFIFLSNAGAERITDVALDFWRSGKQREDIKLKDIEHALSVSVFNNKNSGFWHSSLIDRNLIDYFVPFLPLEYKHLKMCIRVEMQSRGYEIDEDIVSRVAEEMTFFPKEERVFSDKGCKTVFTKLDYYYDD
row,Compound,composite z-score
1,COC(=O)C(CC#Cc1ccc2c(c1)[C@]1(C(=O)N2)[C@H](c2ccc(OCCO)cc2)N2[C@H](c3ccccc3)[C@H](c3ccccc3)OC(=O)[C@H]2[C@@H]1C(N)=O)C(=O)OC,-0.127
2,COC(=O)C(CC#Cc1ccc2c(c1)[C@]1(C(=O)N2)[C@H](c2ccccc2OCCO)N2[C@H](c3ccccc3)[C@H](c3ccccc3)OC(=O)[C@H]2[C@@H]1C(=O)N1CCN(c2ncccn2)CC1)C(=O)OC,0.498
3,COC(=O)Cn1c(C(=O)N(C)C)cc2c1C[C@H]1CN(C(=O)c3ccccc3)[C@@](Cc3ccccc3)(C(=O)OC)[C@@H]21,0.541
4,COC(=O)[C@@]1(Cc2ccc(OC)cc2)[C@@H]2[C@@H](CC(=O)[C@H]2CC(=O)C(=O)N(C)C)CN1C(=O)c1ccccc1,0.452
5,COC(=O)[C@@]1(Cc2ccccc2)[C@H]2c3cc(C(=O)N(C)C)n(Cc4nc5ccccc5[nH]4)c3C[C@H]2CN1C(=O)c1ccccc1,0.853
6,COCCOC(=O)N1C(=O)[C@@]2(c3cc(C#CCCO)ccc31)[C@H](C(=O)N1CCN(c3ncccn3)CC1)[C@H]1C(=O)O[C@H](c3ccccc3)[C@H](c3ccccc3)N1[C@@H]2c1ccc(OCCO)cc1,0.458
7,C=C(CCCC)/C(=C/C[C@@H](OC(C)=O)c1cccc(OCCO)c1)c1cc(C(=O)OC)ccc1OC,-0.558
8,C=CCOC(=O)[C@H]1[C@@H]2C(=O)O[C@@H](c3ccccc3)[C@@H](c3ccccc3)N2[C@@H](c2ccc(OCCOC(=O)[C@H]3C[C@H]4C(=O)NCC(=O)N4[C@H]3c3cccc(OCCO)c3)cc2)[C@]12C(=O)Nc1ccc(I)cc12,0.83
9,CCOC(=O)C=C1C[C@@H](c2cccc([N+](=O)[O-])c2)O[C@@H](c2cccc([N+](=O)[O-])c2)O1,0.582
10,COc1ccc(C#Cc2ccc3c(c2)[C@]2(C(=O)N3)[C@H](c3ccccc3OCCO)N3[C@H](c4ccccc4)[C@H](c4ccccc4)OC(=O)[C@H]3[C@@H]2C(=O)NC[C@H](O)c2ccccc2)cc1,0.701
11,C=CC[C@H](O)c1ccc(O)c2ccccc12,0.46
12,Cc1ccc(S[C@]2(C(=O)NCCN3CCOCC3)CC(=O)N(C(C)C)[C@@H]2c2ccc(CO)cc2I)cc1,-0.26
13,CN(C)C(=O)[C@]1(CCS(=O)(=O)c2ccccc2)N=C(c2ccc(OCCCO)cc2)O[C@@H]1c1ccccc1CN=[N+]=[N-],0.927
14,C[C@H]1C2[C@H](Cc3ccccc3)NC(=O)[C@]23C(=O)N[C@@H](Cc2ccccc2)C(=O)N2CCC[C@H]2C(=O)NC/C=C/CC/C=C/C3[C@@H]2O[C@]12C (stereo not given in full),0.49
15,C=CCN1C(=O)[C@]2(O[C@H](CCO)[C@@H]([Si](C)(C)c3ccc(OC)cc3)[C@@H]2C)c2cc(N3C(=O)c4ccccc4Oc4ccccc43)ccc21,0.418
16,CO[C@H]1O[C@H](CO)[C@@H](OC(=O)Nc2ccccc2)[C@@H]2OC(=O)[C@@H](Cc3ccccc3)C/C=C/C[C@H](Cc3ccccc3)C(=O)O[C@@H]12,1.93
17,COC(=O)[C@@]1(Cc2ccc(OC)cc2)[C@H]2c3cc(C(=O)N(C)C)n(Cc4c(CO)[nH]cc(C)c4=O)c3C[C@H]2CN1C(=O)c1ccccc1,0.461
18,COc1cccc(C)c1NC(=O)O[C@H]1[C@H](OC(=O)Nc2ccccc2-c2ccccc2)[C@@H](OC(=O)Nc2ccccc2-c2ccccc2)[C@@H](OC)O[C@@H]1CO,1.23

row,Compound,composite z-score
1,CCCNC(=O)[C@@]1(Sc2ccc(C)cc2)CC(=O)N(Cc2cc(C(F)(F)F)cc(C(F)(F)F)c2)[C@@H]1c1ccc(CO)cc1,-0.155
2,COC(=O)[C@@]1(Cc2ccc(F)cc2)[C@H]2c3cc(C(=O)N(C)C)n(Cc4ccc(C(F)(F)F)nc4)c3C[C@H]2CN1C(=O)c1ccccc1,0.717
3,COC(=O)[C@@]1(Cc2ccccc2)[C@H]2c3cc(C(=O)N(C)C)n(Cc4ccc(Cl)c(C(F)(F)F)c4)c3C[C@H]2CN1C(=O)c1ccccc1,0.0947
4,CN1C(=O)C2C=CC(C(O)c3ccc(I)cc3)N(N(c3ccccc3)c3ccccc3)C2C1=O (stereo not given),-0.545
5,Cc1ccc(S[C@]2(C(=O)NCc3ccccc3)CC(=O)N(Cc3ccccc3C(F)(F)F)[C@@H]2c2ccc(CO)cc2I)cc1,-0.45
6,COCCCNC(=O)[C@@]1(CCC(=O)OC(C)(C)C)N=C(c2ccc(OCCCO)cc2)O[C@H]1c1ccccc1,1.12
7,C=C(COC)/C(=C/C[C@@H](OC(C)=O)c1cccc(OCCO)c1)c1cnc2ccccc2c1,0.499
8,COC(=O)[C@@]1(Cc2ccc(F)cc2)[C@H]2c3cc(C(=O)N4CCCC4)n(Cc4ccc(OC(F)(F)F)cc4)c3C[C@H]2CN1C(=O)c1ccccc1,0.395
9,O=C1OCCC/C=C\[C@H]2OC34C=CCN(Cc5ccccc5)C(=O)[C@H]3N(CCO)C(=O)[C@@H]4C12 (stereo not given in full),0.232
10,COC(=O)[C@H](Cc1ccccc1)N1CC(C)(OC)O[C@@H](Cc2ccccc2)[C@H]1/C=C/C1CC1 (stereo not given in full),0.269
11,COc1c(C)cc(-c2cc3c(c(CCc4ccccc4)n2)[Si](C(C)C)(C(C)C)O[C@H]3c2ccccc2)cc1C,-0.554
12,[N-]=[N+]=Nc1ccccc1C[C@@]1(C(=O)NCc2ccccc2)N=C(c2ccc(OCCCO)cc2)O[C@@H]1c1ccccc1,0.506
13,C=C(CCCC)/C(=C/C[C@@H](OC(C)=O)c1ccc(OCCO)cc1)c1cc(C(=O)OC)ccc1OC,0.687
14,C=CCNC(=O)[C@H]1[C@@H]2C(=O)O[C@@H](c3ccccc3)[C@@H](c3ccccc3)N2[C@@H](c2ccc(OCCO)cc2)[C@]12C(=O)Nc1ccc(C#Cc3ccc(OC)cc3)cc12,0.471
15,CC(C)N1C(=O)[C@@]2(Cc3ccccc31)c1ccccc1C(=O)N(Cc1ccccc1C(F)(F)F)[C@H]2c1ccc(CO)cc1,-0.139
16,COC(=O)c1ccc(OC)c(/C=C\CC(OC(=O)c2ccncc2)c2ccccc2)c1 (stereo not given),0.292
17,O=C(NC1CC1)[C@@H]1c2ccccc2C(=O)N(C2CCCCC2)[C@H]1c1ccc(CO)cc1,0.324
